This test has as its system LEGO organoid PT (PTEN-/-; TP53-/-). The test can be described thus: bioluminescence (viable cell) signal fold change after vs before treatment, normalised to DMSO (ratio); higher = more tumour cell growth / less inhibition. The settings on record: 10 µM; treatment time 6 days. As to the method: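 Luc2-labelled iPSC-derived glioblastoma-like organoids (LEGOs, genotypes PT = PTEN-/-;TP53-/-, PTCC = plus CDKN2A/B-/-, PTN = plus NF1-/-) were treated with 10 uM drug for 6 days (applied every other day) at 37 C. Bioluminescence imaging was done before treatment and 2 days after the last dose. BLI signals were normalised to the DMSO control on the same day and then to the pre-treatment signal (N=3).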
Consider `FC(F)(F)C(Cl)Br` (stereo not given) [Anestan], for which the bioluminescence stood at 1.01.
For `COc1ccccc1OCC(O)COC(N)=O` (stereo not given) [Methocarbamol], the bioluminescence was 0.829.
For `CCn1c(=O)c2c(nc(/C=C/c3ccc(OC)c(OC)c3)n2C)n(CC)c1=O` [Istradefylline], the bioluminescence worked out at 0.737.
In the case of `O.O.O.O.[Li][O]C(=O)CC(O)(CC(=O)[O][Li])C(=O)[O][Li]` [Lithium citrate tetrahydrate], the bioluminescence was 1.01.
For the compound `COc1ccc(Cl)cc1C(=O)NCCc1ccc(S(=O)(=O)NC(=O)NC2CCCCC2)cc1` [Glyburide], the bioluminescence amounted to 2.23.
`Cc1[nH]c(=O)c(C#N)cc1-c1ccncc1` [Milrinone]: the bioluminescence is 1.11.
In the case of `CNS(=O)(=O)CCc1ccc2[nH]cc(C3CCN(C)CC3)c2c1.Cl` [Naratriptan hydrochloride], the bioluminescence is 0.774.
As to `CC1(C)O[C@@H]2[C@@H](CO[C@@]3(COS(N)(=O)=O)OC(C)(C)O[C@@H]23)O1` [Topiramate], the bioluminescence worked out at 1.02.
Regarding `CC(CN(C)C)CN1c2ccccc2CCc2ccccc21.O=C(O)/C=C\C(=O)O` (stereo not given) [Trimipramine maleate], the bioluminescence came to 0.503.
In the case of `Cc1nc2n(c(=O)c1CCN1CCC(c3noc4cc(F)ccc34)CC1)CCCC2` [Risperidal], the bioluminescence worked out at 1.57.
`COCCCC/C(=N\OCCN)c1ccc(C(F)(F)F)cc1.O=C(O)/C=C\C(=O)O` [Fluvoxamine maleate]: the bioluminescence amounted to 1.22.
In the case of `C/C(O)=C(\C#N)C(=O)Nc1ccc(C(F)(F)F)cc1` [Teriflunomide] it was 1.68.
Turning to `CNS(=O)(=O)Cc1ccc2[nH]cc(CCN(C)C)c2c1.O=C(O)CCC(=O)O` [Sumatriptan succinate], the bioluminescence came out at 1.23.
Turning to `C#Cc1cccc(Nc2ncnc3cc(OCCOC)c(OCCOC)cc23)c1.Cl` [Erlotinib hydrochloride], the bioluminescence was determined as 1.53.
On to `Cl.OC[C@H]1NC[C@H](O)[C@@H](O)[C@H]1O` [Migalastat hydrochloride], for which the bioluminescence amounted to 0.868.
With `O=c1[nH]c(=O)n(C2CCCO2)cc1F` (stereo not given) [Tegafur], the bioluminescence amounted to 1.04.
In the case of `N[C@@H]1CONC1=O` [D-Cycloserine] it was 1.3; in that of `O=c1[nH]cnc2c1ncn2[C@H]1CC[C@@H](CO)O1` [Didanosine], 0.958; in that of `CCC(CC)O[C@@H]1C=C(C(=O)O)C[C@H](N)[C@H]1NC(C)=O` [Oseltamivir acid], 0.803.
In the case of `Nc1ncnc2c1ncn2[C@@H]1O[C@H](CO)[C@@H](O)[C@H]1OP(=O)(O)O` [Adenosine-2'-monophosphate] it was 1.31; in that of `OCCN1CCN(CCCN2c3ccccc3Sc3ccc(Cl)cc32)CC1` [Perphenazine], 0.743.
In the case of `CCCNS(=O)(=O)Nc1ncnc(OCCOc2ncc(Br)cn2)c1-c1ccc(Br)cc1` [Macitentan] it was 1.16; in that of `NC(=O)c1cnccn1` [Pyrazinamide], 0.603.
With `CC(=O)Nc1ccc(O)cc1` [Acetaminophen], the bioluminescence worked out at 1.19.
For `O=C(O)Cc1ccccc1Nc1c(Cl)cccc1Cl` [Diclofenac], the bioluminescence was 1.11.
In the case of `N[C@@H](CC(=O)O)C(=O)O` [L-Aspartic acid], the bioluminescence is 0.844.
As to `CN(C)CC(c1ccc(O)cc1)C1(O)CCCCC1` (stereo not given) [Desvenlafaxine], the bioluminescence worked out at 1.01.
Take `CNCC[C@@H](Oc1ccccc1C)c1ccccc1.Cl` [Atomoxetine hydrochloride]: the bioluminescence worked out at 0.833.
Regarding `N#Cc1ccc2[nH]cc(CCCCN3CCN(c4ccc5oc(C(N)=O)cc5c4)CC3)c2c1` [Vilazodone], the bioluminescence was 0.812.
For the compound `Nc1ncnc2c1ncn2[C@@H]1O[C@H](CO)[C@@H](O)[C@H]1O` [Adenosine], the bioluminescence came out at 2.1.
With `CC[C@@H]1/C=C(\C)C[C@H](C)C[C@H](OC)[C@H]2O[C@@](O)(C(=O)C(=O)N3CCCC[C@H]3C(=O)O[C@H](/C(C)=C/[C@@H]3CC[C@H](Cl)[C@H](OC)C3)[C@H](C)[C@@H](O)CC1=O)[C@H](C)C[C@@H]2OC` [Pimecrolimus], the bioluminescence was 1.29.
With `Cc1cccc(C)c1OCC(=O)N[C@@H](Cc1ccccc1)[C@@H](O)C[C@H](Cc1ccccc1)NC(=O)[C@H](C(C)C)N1CCCNC1=O` [Lopinavir], the bioluminescence was 1.02.
Regarding `S=c1nc[nH]c2nc[nH]c12` [Mercaptopurine], the bioluminescence amounted to 4.23.
With `COc1ccc([C@@H]2CC(=O)c3c(O)cc(O[C@@H]4O[C@H](CO[C@@H]5O[C@@H](C)[C@H](O)[C@@H](O)[C@H]5O)[C@@H](O)[C@H](O)[C@H]4O)cc3O2)cc1O` [Hesperidin], the bioluminescence stood at 1.16.
The same measure for `Nc1cccc2c1C(=O)N(C1CCC(=O)NC1=O)C2=O` (stereo not given) [Pomalidomide]: 1.5; for `CS(=O)(=O)CCNCc1ccc(-c2ccc3ncnc(Nc4ccc(OCc5cccc(F)c5)c(Cl)c4)c3c2)o1` [Lapatinib]: 1.62; for `CC(=O)c1c(C)c2cnc(Nc3ccc(N4CCNCC4)cn3)nc2n(C2CCCC2)c1=O.O=S(=O)(O)CCO` [Palbociclib Isethionate]: 3.4.
For `CN(C)CCc1c[nH]c2ccc(CS(=O)(=O)N3CCCC3)cc12.O=C(O)CC(O)C(=O)O` [Almotriptan Malate], the bioluminescence is 1.74.
For the compound `CO/N=C(\C(=O)N[C@@H]1C(=O)N2C(C(=O)[O-])=C(COC(C)=O)CS[C@H]12)c1csc(N)n1.[Na+]` [Cefotaxime sodium], the bioluminescence is 0.745.
Take `CNCCCC1c2ccccc2C=Cc2ccccc21.Cl` [Protriptyline hydrochloride]: the bioluminescence stood at 0.749.

The record behind these values is the supplement of paper PMC10811239.
